# Results reported in PubChem BioAssay (Tox21).
# Values without a mark were called inactive. Records with an inconclusive call do not appear. A call without a number means that no potency is given here. The source made the active and inactive calls. Unless noted, the call rests on the fitted dose curve; in most records, active means well fitted curve in the direction sought with a large enough effect in the repeat runs; inconclusive means weak or mixed curves; inactive means no such curve, though single readings can be large; an effect the other way counts as inactive or inconclusive.
# Assays:
# [1] = qHTS assay to test for compound auto fluorescence at 535 nm (green) in HEK293 cells (AID 720680)
# [2] = qHTS assay to test for compound auto fluorescence at 460 nm (blue) in HEK293 cell free culture (AID 720681)
# Method in brief: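 Blue fluorescence (Ex 405/Em 460 nm, triamterene-equivalent) was read immediately after pin transfer of compound or DMSO into medium (DMEM, 10% FBS) without cells.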
# [3] = qHTS assay to test for compound auto fluorescence at 535 nm (green) in HEK293 cell free culture (AID 720682)
# Method in brief: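 Cell-free medium (DMEM, 10% FBS) receives compound or DMSO by pintool. Plate read directly at Ex 485/Em 535 nm. Signal converted to fluorescein equivalency.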
# [4] = qHTS assay to test for compound auto fluorescence at 590 nm (red) in HEK293 cell free culture (AID 720683)
# Method in brief: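 Red-channel autofluorescence of compounds in culture medium (DMEM, 10% FBS), no cells, measured at 540/590 nm. Rose Bengal sodium is the reference fluorophore for equivalence.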
# [5] = qHTS assay to test for compound auto fluorescence at 590 nm (red) in HepG2 cell free culture (AID 720684)
# Method in brief: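 Plate contents were MEM with 10% FBS plus test compound or DMSO, no cells. Fluorescence was recorded with 540 nm excitation and 590 nm emission.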
# [6] = qHTS assay to test for compound auto fluorescence at 460 nm (blue) in HepG2 cell free culture (AID 720685)
# Method in brief: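 Compound (23 nL) or DMSO pinned into cell-free MEM with 10% FBS; blue fluorescence read at 405/460 nm excitation/emission, expressed as auto-fluorescence equivalency to triamterene.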
# [7] = qHTS assay to test for compound auto fluorescence at 535 nm (green) in HepG2 cell free culture (AID 720686)
# [8] = qHTS assay to test for compound auto fluorescence at 460 nm (blue) in HepG2 cells (AID 720687)
# Method in brief: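 Blue-channel autofluorescence (Ex/Em 405/460 nm, triamterene-equivalent) was measured after 1 hr compound exposure at 37 C, 5% CO2. Cells were HepG2, plated overnight at 37 C in MEM plus 10% FBS.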
# [9] = qHTS assay to identify small molecule antagonists of the glucocorticoid receptor (GR) signaling pathway - cell viability counter screen (AID 720693); further: nearly all actives have a fitted effect of over 55% in size; further: potency means the concentration at half of the fitted maximal effect
# [10] = qHTS assay for identifying genotoxic compounds that show differential cytotoxicity against isogenic chicken DT40 cell lines with known DNA damage response pathways - wild type cell line (AID 743012); further: nearly all actives have a fitted effect of over 60% in size; further: potency means the concentration at half of the fitted maximal effect
# Method in brief: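 Quantitative HTS on parental DT40 cells: 40 h compound treatment at 37 C/5% CO2, with viability then determined by CellTiter-Glo luminescence. Values serve as the DNA repair-proficient reference for differential cytotoxicity.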
# [11] = qHTS assay for identifying genotoxic compounds that show differential cytotoxicity against isogenic chicken DT40 cell lines with known DNA damage response pathways - Rev3 mutant cell line (AID 743014); further: nearly all actives have a fitted effect of over 55% in size; further: potency means the concentration at half of the fitted maximal effect
# [12] = qHTS assay for identifying genotoxic compounds that show differential cytotoxicity against isogenic chicken DT40 cell lines with known DNA damage response pathways - Rad54/Ku70 mutant cell line (AID 743015); further: nearly all actives have a fitted effect of over 60% in size; further: potency means the concentration at half of the fitted maximal effect
# [13] = qHTS assay to identify small molecule antagonists of the thyroid receptor (TR) signaling pathway - cell viability counter screen (AID 743064); further: nearly all actives have a fitted effect of over 50% in size; further: potency means the concentration at half of the fitted maximal effect
# Method in brief: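 GH3.TRE-Luc cells, 4 h pre-plating; cpd + T3 1 nM final; 37 °C 23.5 h; CellTiter-Fluor 30 min; fluorescence read.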
# [14] = qHTS assay to identify small molecule antagonists of the androgen receptor (AR) signaling pathway - cell viability counter screen (AID 743033; further: nearly all actives have a fitted effect of over 45% in size; further: potency means the concentration at half of the fitted maximal effect)
# [15] = qHTS assay to identify small molecule antagonists of the androgen receptor (AR) signaling pathway using the MDA cell line - cell viability counter screen (AID 743041; further: nearly all actives have a fitted effect of over 45% in size; further: potency means the concentration at half of the fitted maximal effect)
# Method in brief: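 R1881-driven MDA-kb2 AR-luc cells, 3,000/well, were dosed with library compounds for 16 h; cell health came from CellTiter-Fluor fluorescence in the reporter wells.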
# [16] = target: Androgen receptor (Homo sapiens) (UniProt P10275); assay: qHTS assay to identify small molecule antagonists of the androgen receptor (AR) signaling pathway (AID 743035; active means well fitted inhibition curve with a large enough effect in the signal ratio in the repeat runs, not every such curve was filed as active; the % refers to the signal ratio; further: potency means the concentration at half of the fitted maximal effect)
# Sequence of Androgen receptor (Homo sapiens) (P10275 whole entry, looked up): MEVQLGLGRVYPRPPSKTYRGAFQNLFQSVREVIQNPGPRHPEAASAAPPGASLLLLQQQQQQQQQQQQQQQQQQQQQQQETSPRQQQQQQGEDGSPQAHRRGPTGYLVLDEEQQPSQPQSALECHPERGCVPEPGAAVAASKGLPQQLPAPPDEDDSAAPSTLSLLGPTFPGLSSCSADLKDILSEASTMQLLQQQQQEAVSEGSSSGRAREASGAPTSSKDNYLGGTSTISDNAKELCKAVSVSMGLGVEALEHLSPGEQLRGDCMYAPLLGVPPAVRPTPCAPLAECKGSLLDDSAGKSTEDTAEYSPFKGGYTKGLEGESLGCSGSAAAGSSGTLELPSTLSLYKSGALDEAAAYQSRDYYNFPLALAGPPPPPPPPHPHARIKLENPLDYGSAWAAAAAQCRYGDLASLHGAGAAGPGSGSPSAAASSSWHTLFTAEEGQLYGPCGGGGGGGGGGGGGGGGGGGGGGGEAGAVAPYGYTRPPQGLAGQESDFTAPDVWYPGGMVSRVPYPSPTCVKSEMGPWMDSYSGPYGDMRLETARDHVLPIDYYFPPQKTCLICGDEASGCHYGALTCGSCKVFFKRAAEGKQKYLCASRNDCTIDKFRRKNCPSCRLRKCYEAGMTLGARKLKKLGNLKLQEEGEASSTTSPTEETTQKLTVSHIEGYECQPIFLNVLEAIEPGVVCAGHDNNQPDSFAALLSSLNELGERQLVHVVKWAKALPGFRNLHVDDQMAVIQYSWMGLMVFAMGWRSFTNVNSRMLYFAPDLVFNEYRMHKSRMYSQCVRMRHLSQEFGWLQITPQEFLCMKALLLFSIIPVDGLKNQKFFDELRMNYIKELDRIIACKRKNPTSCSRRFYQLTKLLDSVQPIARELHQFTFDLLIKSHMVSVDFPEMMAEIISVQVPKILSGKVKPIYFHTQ
# Method in brief: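 Cell line: GeneBLAzer AR-UAS-bla GripTite (HEK293). Stimulus: R1881 added after compound. Exposure: 16 h, 37C, 5% CO2. Readout: LiveBLAzer B/G FRET fluorescence after 2 h at room temperature.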
# [17] = target: Androgen receptor (Homo sapiens) (UniProt P10275); assay: qHTS assay to identify small molecule agonists of the androgen receptor (AR) signaling pathway using the MDA cell line (AID 743040; further: nearly all actives have a fitted effect of over 20% in size)
# Method in brief: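 After a 5 h incubation at 37C and 0% CO2, MDA-kb2 reporter cells were dosed with compounds in DMSO and kept 16 h under the same conditions. Luciferase activity was then read as luminescence with ONE-Glo.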
# [18] = target: Androgen receptor (Homo sapiens) (UniProt P10275); assay: qHTS assay to identify small molecule antagonists of the androgen receptor (AR) signaling pathway using the MDA cell line (AID 743042; further: nearly all actives have a fitted effect of over 55% in size; further: potency means the concentration at half of the fitted maximal effect)
# Method in brief: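 Antagonist mode: compounds plus R1881 agonist added to MDA-kb2 AR-luc cells, incubated 16 h at 37C. Luciferase reporter luminescence quantified, with multiplexed CellTiter-Fluor readout for cell viability.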
# [19] = target: Glucocorticoid receptor (Homo sapiens) (UniProt P04150); assay: qHTS assay to identify small molecule antagonists of the glucocorticoid receptor (GR) signaling pathway (AID 720692; active means well fitted inhibition curve with a large enough effect in the signal ratio in the repeat runs, not every such curve was filed as active; the % refers to the signal ratio)
# Sequence of Glucocorticoid receptor (Homo sapiens) (P04150 whole entry, looked up): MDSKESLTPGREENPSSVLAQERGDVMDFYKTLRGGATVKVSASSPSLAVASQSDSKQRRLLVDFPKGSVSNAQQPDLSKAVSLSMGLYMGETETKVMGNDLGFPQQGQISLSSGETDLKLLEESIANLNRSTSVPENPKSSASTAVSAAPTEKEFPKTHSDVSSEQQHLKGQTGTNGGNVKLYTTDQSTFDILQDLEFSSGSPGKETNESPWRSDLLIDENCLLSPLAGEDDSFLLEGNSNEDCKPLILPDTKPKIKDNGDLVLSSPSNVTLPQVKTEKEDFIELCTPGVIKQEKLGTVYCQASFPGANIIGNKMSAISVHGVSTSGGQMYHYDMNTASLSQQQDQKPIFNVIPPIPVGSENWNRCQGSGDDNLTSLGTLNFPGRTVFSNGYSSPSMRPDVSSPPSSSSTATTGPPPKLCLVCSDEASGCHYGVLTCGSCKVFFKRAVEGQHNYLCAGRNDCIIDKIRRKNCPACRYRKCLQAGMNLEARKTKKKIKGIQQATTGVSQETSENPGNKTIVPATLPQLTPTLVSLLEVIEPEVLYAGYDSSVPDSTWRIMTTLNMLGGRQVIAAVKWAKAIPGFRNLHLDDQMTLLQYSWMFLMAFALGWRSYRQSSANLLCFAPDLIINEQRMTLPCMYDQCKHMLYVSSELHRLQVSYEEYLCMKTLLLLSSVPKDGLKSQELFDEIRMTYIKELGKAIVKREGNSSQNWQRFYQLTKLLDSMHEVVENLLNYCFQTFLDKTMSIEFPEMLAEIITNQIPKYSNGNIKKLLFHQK
# Method in brief: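 Fluorescence from cleaved LiveBLAzer B/G FRET substrate reports GRE-driven beta-lactamase in HeLa cells; compounds are tested against 5 nM dexamethasone (final) over 18 h at 37 C, substrate incubation 2 h at room temperature.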
smiles,measurement,setting,value
CC(C)(C)c1ccc(OP(=O)(Oc2ccccc2)Oc2ccccc2)cc1,outcome,[1],inactive
same,Potency,[2],inactive
same,outcome,[3],inactive
same,outcome,[4],inactive
same,outcome,[5],inactive
same,Potency,[6],inactive
same,Potency,[7],inactive
same,Potency,[8],inactive
same,Potency,[9],inactive
same,Potency,[10],61.5 µM (active)
same,Potency,[11],27.5 µM (active)
same,Potency,[12],19.4 µM (active)
same,Potency,[13],27.5 µM (active)
[F][Sn]([c]1ccccc1)([c]1ccccc1)[c]1ccccc1,outcome,[1],inactive
same,Potency,[2],inactive
same,outcome,[3],inactive
same,outcome,[4],inactive
same,outcome,[5],inactive
same,Potency,[6],inactive
same,Potency,[7],inactive
same,Potency,[8],inactive
same,Potency,[9],0.977 µM (active)
same,Potency,[10],0.243 µM (active)
same,Potency,[11],0.433 µM (active)
same,Potency,[12],0.306 µM (active)
same,Potency,[14],1.23 µM (active)
same,Potency,[15],3.86 µM (active)
same,Potency,[13],0.77 µM (active)
CN=C=O,outcome,[1],inactive
same,Potency,[2],inactive
same,outcome,[3],inactive
same,outcome,[4],inactive
same,outcome,[5],inactive
same,Potency,[6],inactive
same,Potency,[7],inactive
same,Potency,[8],inactive
same,Potency,[9],inactive
same,Potency,[10],inactive
same,Potency,[11],inactive
same,Potency,[12],inactive
same,Potency,[14],inactive
same,Potency,[15],inactive
COC(=O)c1ccccc1S(=O)(=O)NC(=O)Nc1nc(C)nc(OC)n1,outcome,[1],inactive
same,Potency,[2],inactive
same,outcome,[3],inactive
same,outcome,[4],inactive
same,outcome,[5],inactive
same,Potency,[6],inactive
same,Potency,[7],inactive
same,Potency,[8],inactive
same,Potency,[9],inactive
same,Potency,[10],inactive
same,Potency,[11],inactive
same,Potency,[12],inactive
same,Potency,[14],inactive
same,Potency,[15],inactive
same,Potency,[13],inactive
CC1(C)C(C=C(Cl)Cl)C1C(=O)OC(C#N)c1ccc(F)c(Oc2ccccc2)c1 (stereo unspecified),outcome,[1],inactive
same,Potency,[2],inactive
same,outcome,[3],inactive
same,outcome,[4],inactive
same,outcome,[5],inactive
same,Potency,[6],inactive
same,Potency,[7],inactive
same,Potency,[8],inactive
same,Potency,[9],inactive
same,Potency,[10],inactive
same,Potency,[11],inactive
same,Potency,[14],inactive
same,Potency,[15],inactive
same,Potency,[13],inactive
O=S(=O)(O)F,outcome,[1],inactive
same,Potency,[2],inactive
same,outcome,[3],inactive
same,outcome,[4],inactive
same,outcome,[5],inactive
same,Potency,[6],inactive
same,Potency,[7],inactive
same,Potency,[8],inactive
same,Potency,[9],inactive
same,Potency,[10],inactive
same,Potency,[11],inactive
same,Potency,[14],inactive
same,Potency,[15],inactive
same,Potency,[13],inactive
CCCCn1cc[n+](C)c1 (tested in a mixture with another compound),outcome,[1],inactive
same,Potency,[2],inactive
same,outcome,[3],inactive
same,outcome,[4],inactive
same,outcome,[5],inactive
same,Potency,[6],inactive
same,Potency,[7],inactive
same,Potency,[8],inactive
same,Potency,[9],inactive
same,Potency,[10],inactive
same,Potency,[11],inactive
same,Potency,[14],inactive
same,Potency,[15],inactive
same,Potency,[13],inactive
CCCCCCC[CH2][Sn]([Cl])([Cl])[CH2]CCCCCCC,outcome,[1],inactive
same,Potency,[2],inactive
same,outcome,[3],inactive
same,outcome,[4],inactive
same,outcome,[5],inactive
same,Potency,[6],inactive
same,Potency,[7],inactive
same,Potency,[8],inactive
same,Potency,[9],54.9 µM (active)
same,Potency,[10],inactive
same,Potency,[11],inactive
same,Potency,[14],inactive
same,Potency,[16],21.9 µM (active)
same,outcome,[17],inactive
same,Potency,[15],inactive
same,Potency,[18],inactive
CC(=O)[O-].CC(=O)[O-].O.O.[Zn+2],outcome,[1],inactive
same,Potency,[2],inactive
same,outcome,[3],inactive
same,outcome,[4],inactive
same,outcome,[5],inactive
same,Potency,[6],inactive
same,Potency,[7],inactive
same,Potency,[8],inactive
same,Potency,[9],inactive
same,Potency,[10],inactive
same,Potency,[11],inactive
same,Potency,[12],inactive
same,Potency,[14],inactive
same,Potency,[15],inactive
same,Potency,[13],inactive
CC(C)N(C(=O)SC/C(Cl)=C/Cl)C(C)C,outcome,[1],inactive
same,Potency,[2],inactive
same,outcome,[3],inactive
same,outcome,[4],inactive
same,outcome,[5],inactive
same,Potency,[6],inactive
same,Potency,[7],inactive
same,Potency,[8],inactive
same,Potency,[9],inactive
same,Potency,[10],inactive
same,Potency,[11],inactive
same,Potency,[12],inactive
same,Potency,[14],inactive
same,Potency,[15],inactive
N#CCCl,outcome,[1],inactive
same,Potency,[2],inactive
same,outcome,[3],inactive
same,outcome,[4],inactive
same,outcome,[5],inactive
same,Potency,[6],inactive
same,Potency,[7],inactive
same,Potency,[8],inactive
same,Potency,[9],inactive
same,Potency,[10],inactive
same,Potency,[11],inactive
same,Potency,[12],inactive
same,Potency,[14],inactive
same,Potency,[15],inactive
same,Potency,[13],inactive
Brc1cccc(-c2ccccc2)c1,outcome,[1],inactive
same,Potency,[2],inactive
same,outcome,[3],inactive
same,outcome,[4],inactive
same,outcome,[5],inactive
same,Potency,[6],inactive
same,Potency,[7],inactive
same,Potency,[8],inactive
same,Potency,[19],inactive
same,Potency,[9],inactive
same,Potency,[10],inactive
same,Potency,[11],inactive
same,Potency,[12],inactive
same,Potency,[14],inactive
same,Potency,[15],inactive
same,Potency,[13],inactive
O=c1[nH]c(Cl)c(Cl)cc1Cl,outcome,[1],inactive
same,Potency,[2],inactive
same,outcome,[3],inactive
same,outcome,[4],inactive
same,outcome,[5],inactive
same,Potency,[6],inactive
same,Potency,[7],inactive
same,Potency,[8],inactive
same,Potency,[9],inactive
same,Potency,[10],inactive
same,Potency,[11],inactive
same,Potency,[12],inactive
same,Potency,[14],inactive
same,outcome,[17],inactive
same,Potency,[15],inactive
same,Potency,[18],inactive
same,Potency,[13],inactive
CCOP(=S)(OCC)SC(CCl)N1C(=O)c2ccccc2C1=O (stereo unspecified),outcome,[1],inactive
same,Potency,[2],inactive
same,outcome,[3],inactive
same,outcome,[4],inactive
same,outcome,[5],inactive
same,Potency,[6],inactive
same,Potency,[7],inactive
same,Potency,[8],inactive
same,Potency,[9],inactive
same,Potency,[10],48.6 µM (active)
same,Potency,[11],43.3 µM (active)
same,Potency,[12],61.1 µM (active)
same,outcome,[17],inactive
same,Potency,[15],inactive
same,Potency,[18],61.1 µM (active)
CCCCn1cc[n+](C)c1.[Cl][Fe-]([Cl])([Cl])[Cl],outcome,[1],inactive
same,Potency,[2],inactive
same,outcome,[3],inactive
same,outcome,[4],inactive
same,outcome,[5],inactive
same,Potency,[6],inactive
same,Potency,[7],inactive
same,Potency,[8],inactive
same,Potency,[9],inactive
same,Potency,[10],inactive
same,Potency,[11],inactive
same,Potency,[14],inactive
same,Potency,[15],inactive
same,Potency,[13],inactive
CC(=O)[O-].CC(=O)[O-].CC(=O)[O-].[Sb+3],"fluorescence, % of fluorescein",[1],0.0079% [at 3.72 µM]
same,"fluorescence, % of fluorescent control",[2],-0.0273% [at 3.72 µM]
same,activity change,[3],-0.0203% [at 3.72 µM]
same,"fluorescence, % of fluorescent control",[4],-0.102% [at 3.72 µM]
same,"fluorescence, % of Rose Bengal",[5],0.0344% [at 3.72 µM]
same,"fluorescence, % of fluorescent control",[6],-0.11% [at 3.72 µM]
same,"fluorescence, % of fluorescein control",[7],0.0057% [at 3.72 µM]
same,"fluorescence, % of fluorescent control",[8],0.0192% [at 3.72 µM]
same,"viability change, negative = cytotoxic",[9],-0.477% [at 7.04 µM]
same,"activity change, negative = cytotoxicity",[10],-1.26% [at 8.52 µM]
same,"activity, negative = cytotoxicity",[11],0.291% [at 8.53 µM]
same,"activity change, negative = cytotoxicity",[12],-0.679% [at 8.55 µM]
same,"activity change, negative = cytotoxicity",[14],-2.21% [at 7.04 µM]
same,"viability change, negative = cytotoxic",[15],-11.1% [at 8.47 µM]
same,"activity change, negative = cytotoxic",[13],15.9% [at 8.44 µM]
